Our source for the composite z-score and z-score values is PubChem BioAssay.

In experiment [1] the test system is Plasmodium falciparum Sir2 (PF13_0152, Sir2A). The experiment can be described thus: pfSir2 binders on small-molecule microarrays, primary screen, biochemical, small-molecule microarray, 635 nm fluorescence (AID 1098).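 Note: score merges spot fluorescence intensity with its signal-to-noise ratio.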 Conditions: small-molecule microarray binding, fluorescence 635 nm; higher = more signal.
Experiment [2] can be described thus: small-molecule microarray binders of probe aDKK1, primary screen, biochemical, biotinylated probe, 635/667 nm fluorescence (AID 1099).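 Note: score merges 667nm spot fluorescence with signal to noise across triplicate slides.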 Conditions: higher = more signal.
Experiment [3] can be described thus: small-molecule microarray binders of probe aCHRDL2, primary screen, biochemical, biotinylated probe, 635/667 nm fluorescence (AID 1100). Particulars: higher = more signal.
Experiment [4] in a line: splicing luciferase reporter signal modulators, primary screen, spliceosome inhibition project, cell-based, HEK293, splice +/- reporter (AID 1101).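 Note: HEK293 cells carrying a splicing-competent luciferase reporter gene; test concentration not given here.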 Particulars: luminescence, 24 h, higher = more signal, called active from +8 up or from −8 down.
Experiment [5] has as its target Fibroblast growth factor 10 (Homo sapiens) (UniProt O15520). As to the kind of experiment: FGF10 binders on small-molecule microarrays, primary screen, biochemical, small-molecule microarray, 635 nm fluorescence (AID 1102). Conditions: FGF10 binding, fluorescence 635 nm, higher = more signal.
Experiment [6] relates to glycogen synthase kinase-3 (GSK3A per assay name; protocol says GSK3B). As to the kind of experiment: GSK3 binders on small-molecule microarrays, primary screen, biochemical, small-molecule microarray, 635 nm fluorescence, GSK3A (AID 1103). Note: the record names both GSK3A and GSK3B. Conditions: small-molecule microarray binding, fluorescence 635 nm; higher = more signal.
The target in experiment [7] is Epidermal growth factor receptor (Homo sapiens) (UniProt P00533). As to the kind of experiment: EGFR binders on small-molecule microarrays, primary screen, biochemical, small-molecule microarray, 635 nm fluorescence (AID 1104).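 Note: score merges 667 nm emission intensity with spot signal to noise over triplicate slides.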 Conditions: EGFR binding, higher = more signal.
Experiment [8] addresses Follistatin-related protein 3 (Homo sapiens) (UniProt O95633). The experiment can be described thus: FSTL3 binders on small-molecule microarrays, primary screen, biochemical, small-molecule microarray, 635 nm fluorescence (AID 1105).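 Note: score merges emission near 667 nm and signal to noise per printed spot across three slides.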 Particulars: FSTL3 binding, higher = more signal.
Experiment [9] deals with Dickkopf-related protein 1 (Homo sapiens) (UniProt O94907). The experiment can be described thus: DKK1 binders on small-molecule microarrays, primary screen, biochemical, small-molecule microarray, 635 nm fluorescence scan (AID 1106).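 Note: score merges emission near 667 nm with signal to noise over three replicate slides.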 Particulars: DKK1 binding, higher = more signal.
In experiment [10] the test system is Inhibin beta A chain (activin A). As to the kind of experiment: INHBA (activin A) binders on microarrays, primary screen, biochemical, small-molecule microarray, 635 nm fluorescence scan (AID 1107).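 Note: mouse activin A protein probed at 4.33 µg/mL on printed slides; score merges bound-protein fluorescence near 667 nm with spot signal-to-noise.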 Particulars: small-molecule microarray binding, higher = more signal.
For experiment [11], the system named is Human papillomavirus type 1a protein E7 (residues 44-93). As to the kind of experiment: HPV1a E7 fragment binders on microarrays, primary screen, biochemical, small-molecule microarray, residues 44-93, 635 nm fluorescence (AID 1108).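 Note: E7 fragment applied at 1 µg/mL in TBST for 1 h at 4 C; score combines spot fluorescence with its signal to noise ratio.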 Particulars: small-molecule microarray binding, fluorescence 635 nm; higher = more signal.
Experiment [12] in a line: modulators of HCV replicon luciferase signal, primary screen, HCV replication inhibitor project, Huh7 cells, luciferase reporter (AID 1109).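 Note: huh7 hepatoma cells harbouring a luciferase neomycin HCV replicon reporter; luciferase luminescence as measure of HCV replicon replication; test concentration not given here.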 Particulars: 48 h, higher = more signal. (A replicon is a self-replicating genome or part of one, used to study replication in cells.)
In experiment [13] the target is Left-right determination factor 2 (Homo sapiens) (UniProt O00292). The experiment can be described thus: LEFTY2 binders on small-molecule microarrays, primary screen, biochemical, small-molecule microarray, 635 nm fluorescence scan (AID 1110). Particulars: LEFTY2 binding, higher = more signal.
Experiment [14] concerns the target Calmodulin-1 (Homo sapiens) (UniProt P0DP23). As to the kind of experiment: CALM1 binders on microarrays, EGTA buffer, profiling panel, biochemical, small-molecule microarray, Cy5-labelled CALM1 (AID 1111).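 Note: labelled calmodulin applied in Tris saline Tween buffer holding calcium plus EGTA and DTT.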 Conditions: Cy5-CALM1 binding fluorescence, higher = more signal.
Experiment [15] has the same target. The experiment can be described thus: calcium-bound CALM1 binders on microarrays, profiling panel, artefact control for SMM control-protein annotation, biochemical, small-molecule microarray, Cy5-labelled CALM1, plus calcium (AID 1112).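 Note: score merges spot fluorescence with signal to noise from triplicate slides.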 Particulars: Cy5-CALM1 binding fluorescence, higher = more signal.
The nature of experiment [16]: small-molecule microarray binders of probe aWnt5a, primary screen, biochemical, biotinylated probe, 635/667 nm fluorescence (AID 1113).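 Note: score merges 667 nm fluorescence intensity with signal-to-noise per printed feature.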 Particulars: higher = more signal.
A short description of experiment [17]: small-molecule microarray binders of probe aShh, primary screen, biochemical, biotinylated probe, 635/667 nm fluorescence (AID 1114).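 Note: probe is biotin-labelled aShh protein from a stem cell growth factor screen; measures binding of labelled protein to compounds printed on the slide; score merges feature fluorescence at 667 nm with signal-to-noise.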 Particulars: higher = more signal.
Experiment [18] in a line: small-molecule microarray binders of probe aNog, primary screen, biochemical, biotinylated probe, 635/667 nm fluorescence (AID 1115).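 Note: probe is biotinylated aNog protein used at 0.15 µg/mL for 1 h at 4 C; z-score combines 667 nm fluorescence of each spot with its signal to noise.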 Conditions: higher = more signal.
Experiment [19] deals with Torsin-1A-interacting protein 1 (Homo sapiens) (UniProt Q5JTV8). The experiment can be described thus: LAP1 binders from COS7 cell lysate, primary screen, small-molecule microarray, 635/667 nm fluorescence (AID 1116). Particulars: COS7-hLAP1 lysate binding, 635 nm fluorescence, higher = more signal.
The target of experiment [20] is Alpha-bungarotoxin (Bungarus multicinctus) (UniProt P60615). As to the kind of experiment: alpha-bungarotoxin binders on microarray, profiling panel, artefact control for SMM control protein annotation, biochemical, small-molecule microarray, Alexa647 label, 635/667 nm fluorescence (AID 1117). Conditions: alpha-BTX-A647 binding fluorescence, higher = more signal.

Active and inactive are the calls of the source.

Follistatin-related protein 3 (Homo sapiens), sequence (O95633 whole entry, looked up): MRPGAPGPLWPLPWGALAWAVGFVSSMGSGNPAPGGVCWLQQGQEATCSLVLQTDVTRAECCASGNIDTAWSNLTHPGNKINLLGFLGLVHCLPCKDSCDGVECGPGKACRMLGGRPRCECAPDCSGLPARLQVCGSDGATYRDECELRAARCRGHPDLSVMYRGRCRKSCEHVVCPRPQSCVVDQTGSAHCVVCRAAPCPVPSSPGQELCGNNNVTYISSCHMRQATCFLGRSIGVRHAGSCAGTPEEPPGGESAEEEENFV
Torsin-1A-interacting protein 1 (Homo sapiens), sequence (Q5JTV8 whole entry, looked up): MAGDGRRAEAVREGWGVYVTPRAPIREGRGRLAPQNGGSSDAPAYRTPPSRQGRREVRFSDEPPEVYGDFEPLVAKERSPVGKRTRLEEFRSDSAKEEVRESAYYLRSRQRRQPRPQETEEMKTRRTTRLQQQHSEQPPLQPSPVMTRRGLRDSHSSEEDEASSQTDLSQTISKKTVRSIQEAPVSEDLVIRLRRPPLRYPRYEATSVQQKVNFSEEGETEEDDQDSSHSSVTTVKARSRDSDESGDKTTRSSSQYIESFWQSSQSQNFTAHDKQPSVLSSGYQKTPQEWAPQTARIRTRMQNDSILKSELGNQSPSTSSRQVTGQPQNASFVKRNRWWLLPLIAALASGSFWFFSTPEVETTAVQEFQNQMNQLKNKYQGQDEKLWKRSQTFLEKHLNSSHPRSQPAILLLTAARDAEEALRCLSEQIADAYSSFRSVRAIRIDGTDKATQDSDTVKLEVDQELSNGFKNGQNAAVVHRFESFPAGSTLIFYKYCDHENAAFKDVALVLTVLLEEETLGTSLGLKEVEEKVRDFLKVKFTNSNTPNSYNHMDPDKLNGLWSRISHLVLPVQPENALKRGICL
Epidermal growth factor receptor (Homo sapiens), sequence (P00533 whole entry, looked up): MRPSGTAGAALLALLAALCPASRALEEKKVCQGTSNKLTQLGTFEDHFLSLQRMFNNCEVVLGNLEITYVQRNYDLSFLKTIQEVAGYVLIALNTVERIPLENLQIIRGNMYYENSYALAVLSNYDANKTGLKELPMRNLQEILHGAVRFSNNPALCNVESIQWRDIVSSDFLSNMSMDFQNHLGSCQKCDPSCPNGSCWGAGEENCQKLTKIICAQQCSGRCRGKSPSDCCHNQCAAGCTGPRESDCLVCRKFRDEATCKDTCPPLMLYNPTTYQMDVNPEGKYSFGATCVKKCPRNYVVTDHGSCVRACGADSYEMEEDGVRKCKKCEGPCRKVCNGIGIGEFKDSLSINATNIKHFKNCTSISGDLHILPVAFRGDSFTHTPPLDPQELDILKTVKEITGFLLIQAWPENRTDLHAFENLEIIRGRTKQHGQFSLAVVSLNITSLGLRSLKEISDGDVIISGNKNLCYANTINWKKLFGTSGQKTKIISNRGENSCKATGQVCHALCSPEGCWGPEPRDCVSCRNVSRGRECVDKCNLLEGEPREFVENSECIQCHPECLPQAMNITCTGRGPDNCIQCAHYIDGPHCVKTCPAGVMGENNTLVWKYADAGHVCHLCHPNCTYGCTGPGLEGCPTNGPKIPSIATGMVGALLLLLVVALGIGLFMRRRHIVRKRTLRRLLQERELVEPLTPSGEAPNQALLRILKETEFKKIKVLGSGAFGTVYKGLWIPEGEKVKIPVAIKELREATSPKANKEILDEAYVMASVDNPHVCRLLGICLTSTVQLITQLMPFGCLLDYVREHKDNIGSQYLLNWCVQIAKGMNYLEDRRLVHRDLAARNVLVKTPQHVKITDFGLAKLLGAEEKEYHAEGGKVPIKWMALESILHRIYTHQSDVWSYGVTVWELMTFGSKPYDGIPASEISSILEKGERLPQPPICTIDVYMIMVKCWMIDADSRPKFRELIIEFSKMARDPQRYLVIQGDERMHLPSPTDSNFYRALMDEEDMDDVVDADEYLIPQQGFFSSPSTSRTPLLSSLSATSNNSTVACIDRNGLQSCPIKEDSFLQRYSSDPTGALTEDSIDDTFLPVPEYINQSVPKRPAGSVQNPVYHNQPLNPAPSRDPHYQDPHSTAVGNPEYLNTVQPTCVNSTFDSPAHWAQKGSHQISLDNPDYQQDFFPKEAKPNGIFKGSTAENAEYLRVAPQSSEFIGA
Left-right determination factor 2 (Homo sapiens), sequence (O00292 whole entry, looked up): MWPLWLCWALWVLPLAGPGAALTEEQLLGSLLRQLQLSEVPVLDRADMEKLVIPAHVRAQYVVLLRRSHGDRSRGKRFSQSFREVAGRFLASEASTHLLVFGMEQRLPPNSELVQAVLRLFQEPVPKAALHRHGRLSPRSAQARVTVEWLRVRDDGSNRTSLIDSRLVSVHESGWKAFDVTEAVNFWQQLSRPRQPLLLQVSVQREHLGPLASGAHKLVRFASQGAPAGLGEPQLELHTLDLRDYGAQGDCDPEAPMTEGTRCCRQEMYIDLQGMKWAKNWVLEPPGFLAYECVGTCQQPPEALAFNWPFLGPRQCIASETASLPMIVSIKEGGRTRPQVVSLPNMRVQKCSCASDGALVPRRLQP
Alpha-bungarotoxin (Bungarus multicinctus), sequence (P60615 whole entry, looked up): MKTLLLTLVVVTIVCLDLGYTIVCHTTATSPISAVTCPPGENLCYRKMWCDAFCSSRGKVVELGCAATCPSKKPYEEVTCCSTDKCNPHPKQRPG
Fibroblast growth factor 10 (Homo sapiens), sequence (O15520 whole entry, looked up): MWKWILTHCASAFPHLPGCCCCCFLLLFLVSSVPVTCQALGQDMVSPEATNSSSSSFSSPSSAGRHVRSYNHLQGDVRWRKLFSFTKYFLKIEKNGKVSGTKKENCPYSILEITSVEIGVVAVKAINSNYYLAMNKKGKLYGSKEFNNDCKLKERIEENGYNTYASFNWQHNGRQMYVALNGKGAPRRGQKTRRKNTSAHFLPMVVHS
Dickkopf-related protein 1 (Homo sapiens), sequence (O94907 whole entry, looked up): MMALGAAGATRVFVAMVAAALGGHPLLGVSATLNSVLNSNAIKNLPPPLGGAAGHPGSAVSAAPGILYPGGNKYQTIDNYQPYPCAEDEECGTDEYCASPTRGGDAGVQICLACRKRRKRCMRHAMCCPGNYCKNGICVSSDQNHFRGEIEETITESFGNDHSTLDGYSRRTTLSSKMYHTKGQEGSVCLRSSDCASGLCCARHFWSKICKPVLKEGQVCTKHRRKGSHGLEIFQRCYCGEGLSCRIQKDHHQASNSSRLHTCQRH

Take `CC(C)OC(=O)CC(=O)CC(O)c1cccc([N+](=O)[O-])c1` (stereo not given): the composite z-score in experiment [1] is 0.784; in [2] it was 0.645; in experiment [3], 0.851; in experiment [5], 0.366; in experiment [6], 0.814; in experiment [7], -0.113. The composite z-score in experiment [8] was 0.753; in experiment [9], -0.229; in [10], 0.916; in experiment [11], 1.31; in experiment [13], 0.117; in [14] it was 0.834. The composite z-score is 0.17 in experiment [15]; 0.264 in [16]; 0.418 in [17]; -0.138 in experiment [18]; 1.24 in experiment [19]; 0.288 in experiment [20]. The z-score was -2.86 (inactive) in [4] and -1.6 in experiment [12].

Regarding `CCOC(=O)C[C@H]1[C@H](OC(=O)c2ccccc2-c2ccccc2)[C@@H](NC(=O)c2ccc3ccccc3c2)c2cc(OCCCO)ccc2N1C(=O)Cc1ccc(OC)cc1`, the composite z-score in [1] is -0.332; in [2] it was 0.29; in experiment [3], 0.58; in experiment [5], 0.125; in experiment [6] it was -0.914; in [7], -0.201. The composite z-score in [8] is -0.517; in experiment [9] it was 0.225; in experiment [10] it was 0.892; in experiment [11], -0.201; in experiment [13] it was 0.23; in [14] it was 0.115. In addition, the composite z-score in experiment [15] is 0.0612; in experiment [16] it was -0.0643; in experiment [17] it was 0.112; in experiment [18] it was 0.257; in [19], -0.0261; in experiment [20] it was 0.264. Further, the results for the z-score in experiment [4] and in [12] were -0.897 (inactive) and -1.6, respectively.

As for `C=CCOC(=O)[C@@H]1[C@H]2C(=O)O[C@H](c3ccccc3)[C@H](c3ccccc3)N2[C@H](c2ccc(OCCOC(=O)[C@H]3C[C@H]4C(=O)N[C@@H](CCCCN(C)C)C(=O)N4[C@H]3c3ccc(O)cc3)cc2)[C@@]12C(=O)Nc1ccc(I)cc12`, the composite z-score is 1.52 in experiment [1]; 0.0904 in experiment [2]; -0.13 in [3]; 0.88 in experiment [5]; 1.33 in [6]; 0.989 in [7]. Besides, the composite z-score in experiment [8] is 1.42; in experiment [9], 1.15; in experiment [10], 0.291; in [11], 1.06; in experiment [13] it was 1.17; in experiment [14], -0.842. Also, the composite z-score in experiment [15] was -0.972; in experiment [16], 0.0317; in [17], -0.0578; in [18] it was 0.219; in [19], 1.31; in experiment [20] it was 1.51. Besides, the values for the z-score in [4] and in experiment [12] were 0.676 (inactive) and -3.31, respectively.

As to `C=C(C)[C@@H]1CC=C(C(O)C2C=CC3C(=O)N(C)C(=O)C3N2Nc2ccc([N+](=O)[O-])cc2[N+](=O)[O-])CC1` (stereo not given in full), the composite z-score in [1] is 0.626; in experiment [2], 0.989; in [3] it was 1.05; in experiment [5] it was 0.85; in experiment [6] it was 1.28; in experiment [7], 0.963. The composite z-score was 1.04 in experiment [8]; 0.0615 in experiment [9]; 1.35 in experiment [10]; 1.45 in experiment [11]; 0.265 in [13]; 0.79 in experiment [14]. For the same compound, the composite z-score in experiment [15] came to 0.441; in experiment [16], 0.101; in experiment [17], 0.302; in experiment [18] it was 1.46; in experiment [19], 0.958; in [20], 1.95. Moreover, the z-score is 1.86 (inactive) in [4] and -0.44 in [12].

For `NC(=O)N1C(=O)C2C(C1=O)C1C=C(CCCO)C2C(c2ccc(CN3CCCC3)cc2)N1Cc1cc2c(cc1Br)OCO2` (stereo not given), the composite z-score in experiment [1] was -0.0167; in experiment [2] it was -0.204; in experiment [3], 0.228; in experiment [5], 0.325; in experiment [6] it was 0.177; in experiment [7], -0.287. Further, the composite z-score in [8] was -0.0816; in [9] it was 0.388; in [10], 0.45; in [11], -1.36; in [13] it was 0.943; in [14], -0.666. The composite z-score in [15] is -0.361; in [16], -0.128; in experiment [17] it was 0.0796; in experiment [18], -0.252; in [19], 0.187; in experiment [20], -0.493. Further, the figures for the z-score in experiment [4] and in [12] were 0.343 (inactive) and -1.51, respectively.

Regarding `CN1C(=O)C2C=CC(C(O)c3ccc(-c4ccccc4)s3)N(NC(=O)OC(C)(C)C)C2C1=O` (stereo not given), the composite z-score in [1] came to 0.871; in [2] it was 0.625; in [3], 1.04; in [5], 0.171; in experiment [6], 0.484; in experiment [7], 0.609. Besides, the composite z-score came to 1.02 in experiment [8]; 0.207 in experiment [9]; 0.86 in experiment [10]; 0.399 in experiment [11]; 0.285 in experiment [13]; 2.28 in experiment [14]. Also, the composite z-score is 0.902 in experiment [15]; 0.055 in experiment [16]; -0.279 in [17]; 1.38 in experiment [18]; 1.52 in [19]; 1.62 in [20]. For the same compound, the values for the z-score in experiment [4] and in experiment [12] were 2.11 (inactive) and -0.204, respectively.
